Results on 37 compounds are retold here after PubChem BioAssay (Tox21).

Inconclusive results are not listed. Where a call stands in place of a potency, no number is given. The source made the active and inactive calls. Unless noted, calls follow the shape of the full dose curve.

Chain of Progesterone receptor (Homo sapiens) (P06401 whole entry, looked up): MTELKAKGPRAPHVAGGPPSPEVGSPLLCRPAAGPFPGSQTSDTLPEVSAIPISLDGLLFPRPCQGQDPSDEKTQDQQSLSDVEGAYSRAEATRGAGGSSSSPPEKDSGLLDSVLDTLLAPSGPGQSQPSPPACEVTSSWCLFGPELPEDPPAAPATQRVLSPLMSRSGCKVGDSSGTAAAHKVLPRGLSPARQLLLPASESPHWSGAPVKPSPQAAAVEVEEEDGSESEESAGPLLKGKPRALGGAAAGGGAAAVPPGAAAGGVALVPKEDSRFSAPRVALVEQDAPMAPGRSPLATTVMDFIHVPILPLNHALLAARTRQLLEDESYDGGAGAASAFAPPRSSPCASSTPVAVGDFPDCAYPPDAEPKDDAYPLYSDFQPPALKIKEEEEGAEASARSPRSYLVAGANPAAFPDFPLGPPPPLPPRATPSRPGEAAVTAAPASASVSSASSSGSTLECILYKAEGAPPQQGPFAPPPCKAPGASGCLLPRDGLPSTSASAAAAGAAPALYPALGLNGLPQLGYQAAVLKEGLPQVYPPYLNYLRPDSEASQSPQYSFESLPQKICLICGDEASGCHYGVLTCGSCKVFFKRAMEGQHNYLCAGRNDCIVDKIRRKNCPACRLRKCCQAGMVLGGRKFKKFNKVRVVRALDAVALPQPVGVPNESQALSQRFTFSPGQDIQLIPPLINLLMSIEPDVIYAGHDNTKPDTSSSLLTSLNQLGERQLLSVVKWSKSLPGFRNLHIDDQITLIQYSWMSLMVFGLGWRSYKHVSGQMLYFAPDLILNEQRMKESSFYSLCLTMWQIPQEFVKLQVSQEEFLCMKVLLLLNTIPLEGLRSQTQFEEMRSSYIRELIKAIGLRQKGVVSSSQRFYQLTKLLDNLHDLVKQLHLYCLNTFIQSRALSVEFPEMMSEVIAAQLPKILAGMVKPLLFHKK

Test system in the first test: not listed separately
As to the kind of experiment: qHTS assay to identify small molecule agonists of the estrogen receptor alpha (ER-alpha) signaling pathway in the presence of an antagonist - cell viability counter screen (AID 1259386; active = well fitted cell-killing curve with a large enough effect in the repeat runs;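 also: cells exposed to compounds for 22 h at 37 °C before the viability read; nearly all actives have a fitted effect of over 30% in size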). As to conditions: VM7Luc4E2 viability, CellTiter-Fluor fluorescence, 22 h; series mostly up to 92.4 µM. An outline of the steps: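 In this counter screen, compound effects on VM7Luc4E2 viability were tested in the presence of the antagonist ICI-182,780 at 10.0nM final. Compounds were dosed at 15 concentrations, exposure lasted 22hr, and the CellTiter-Fluor signal was read.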
On the technique in general: qHTS replaces the single test concentration by a dilution series.
As for `CC(C)=CC(=O)O`, the result was inactive.
The same measure, in the same setting: with `O=C(O)c1ccccc1S` the entry was “inactive”; with `C=CCSCC1Nc2cc(Cl)c(S(N)(=O)=O)cc2S(=O)(=O)N1` (stereo unspecified), “inactive”.
On the same count and under the same terms, with `CCCCc1ccc(N)cc1` the entry was “inactive”.
Regarding `CC(C)COC(=O)c1ccccc1O`, the result was inactive.
`CCCCCCCCCCCCCCC`: the result was inactive.
Still for that read-out and setting: with `O=[N+]([O-])c1ccc(CCO)cc1` the entry was “inactive”; with `CCN(CC)S(=O)(=O)c1ccc(C(=O)O)cc1`, “inactive”; with `Nc1ccn(C2CO[C@H](CO)O2)c(=O)n1` (stereo partly specified), “inactive”.
Still for that read-out and setting: with `COC(C(=O)O)c1ccccc1` (stereo unspecified) the entry was “inactive”; with `CCCCCCC(CCCCCCCCCCC(=O)OCC(COC(C)=O)OC(C)=O)OC(C)=O` (stereo unspecified), “inactive”.
Consider `NCC[C@H](O)C(=O)N[C@@H]1C[C@H](N)[C@@H](O[C@H]2O[C@H](CN)[C@@H](O)[C@H](O)[C@H]2O)[C@H](O)[C@H]1O[C@H]1O[C@H](CO)[C@@H](O)[C@H](N)[C@H]1O`, for which the activity change, negative = cytotoxicity is 0.765% [at 0.349 µM] (inactive).
For `NC(=O)c1ncn([C@@H]2O[C@H](CO)[C@@H](O)[C@H]2O)c1N`, the result was inactive.
On the same count and under the same terms, the result for `CCCc1ccccc1O` reads “inactive”.
Still for that read-out and setting: the result for `CO` reads “inactive”; that for `C=CCOCC(O)CS(=O)(=O)O` (stereo unspecified), “inactive”.
Same read-out and setting: the result for `Nc1ncnc2c1ncn2Cc1c(F)cccc1Cl` reads “inactive”; that for `NC(=O)CCCCC1CCSS1` (stereo unspecified), “inactive”.
For the compound `CC(C)c1ccc2oc3nc(N)c(C(=O)O)cc3c(=O)c2c1`, the result was inactive.
On the same count and under the same terms, with `Fc1ccccc1-c1ccccc1` the entry was “inactive”.
On the same count and under the same terms, with `CC(C)N1C(=O)c2ccccc2C1=O` the entry was “inactive”.
The same measure, in the same setting: with `O=S(=O)(O)c1ccccc1O` the entry was “inactive”; with `COC(=O)CCCCCCCCC(=O)OC`, “inactive”; with `c1ccc(CCCc2ccccn2)cc1`, “inactive”.
With `O=C(O)c1ccc[n+]([O-])c1`, the result was inactive.
The same measure, in the same setting: with `NS(=O)(=O)c1cc2c(cc1Cl)NC(CSCc1ccccc1)=NS2(=O)=O` the entry was “inactive”.
With `c1ccc2cnncc2c1`, the result was inactive.
On the same count and under the same terms, with `CC1=CC(=O)CCC1` the entry was “inactive”.
On the same count and under the same terms, with `CN(C)N=Nc1ccccc1` the entry was “inactive”.
Consider `NC(=S)Nc1cccc2ccccc12`, for which the activity change, negative = cytotoxicity was 0.0918% [at 8.39 µM] (inactive).
Consider `CC(C)c1cccc(O)c1`, for which the result was inactive.
Still for that read-out and setting: with `NC(N)=NS(=O)(=O)c1ccc(N)cc1` the entry was “inactive”.
On the same count and under the same terms, with `CCCCCCCCN(C)CCCCCCCC` the entry was “inactive”; with `CC1(C)SC(C)(C)SC(C)(C)S1`, “inactive”.
Same read-out and setting: the result for `NCCN1CCNC1=O` reads “inactive”; that for `CCCCCCCCCCC1CO1` (stereo unspecified), “inactive”; that for `C=CCOc1nc(OCC=C)nc(OCC=C)n1`, “inactive”.

A further test deals with Progesterone receptor (Homo sapiens) (UniProt P06401). Nature of the test: qHTS assay to identify small molecule agonists of the progesterone receptor (PR) signaling pathway (AID 1346784). Also: nearly all actives have a fitted effect of over 30% in size. As to conditions: PR-UAS-bla HEK293T, beta-lactamase FRET ratio, 16 h; series mostly up to 92.4 µM. Summed up:
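PR-UAS-bla HEK 293T cells (beta-lactamase reporter under UAS) in 2% charcoal-stripped FBS, dosed with 23 nL compound after 6 hr, incubated 16hr at 37C. LiveBLAzer B/G FRET substrate added, fluorescence read after 2 hours.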
Consider `CC(C)=CC(=O)O`, for which the Potency entry was “inactive”.
The same measure, in the same setting: the result for `O=C(O)c1ccccc1S` reads “inactive”; that for `C=CCSCC1Nc2cc(Cl)c(S(N)(=O)=O)cc2S(=O)(=O)N1` (stereo unspecified), “inactive”; that for `CCCCc1ccc(N)cc1`, “inactive”.
Still for that read-out and setting: with `CC(C)COC(=O)c1ccccc1O` the entry was “inactive”; with `CCCCCCCCCCCCCCC`, “inactive”.
Same read-out and setting: with `O=[N+]([O-])c1ccc(CCO)cc1` the entry was “inactive”; with `CCN(CC)S(=O)(=O)c1ccc(C(=O)O)cc1`, “inactive”; with `Nc1ccn(C2CO[C@H](CO)O2)c(=O)n1` (stereo partly specified), “inactive”.
On to `COC(C(=O)O)c1ccccc1` (stereo unspecified), for which the Potency result was “inactive”.
Consider `CCCCCCC(CCCCCCCCCCC(=O)OCC(COC(C)=O)OC(C)=O)OC(C)=O` (stereo unspecified), for which the Potency entry was “inactive”.
On to `NCC[C@H](O)C(=O)N[C@@H]1C[C@H](N)[C@@H](O[C@H]2O[C@H](CN)[C@@H](O)[C@H](O)[C@H]2O)[C@H](O)[C@H]1O[C@H]1O[C@H](CO)[C@@H](O)[C@H](N)[C@H]1O`, for which the activation was 0.26% [at 0.349 µM] (inactive).
For the compound `NC(=O)c1ncn([C@@H]2O[C@H](CO)[C@@H](O)[C@H]2O)c1N`, the Potency entry is “inactive”.
On the same count and under the same terms, the result for `CCCc1ccccc1O` reads “inactive”; that for `CO`, “inactive”; that for `C=CCOCC(O)CS(=O)(=O)O` (stereo unspecified), “inactive”.
On the same count and under the same terms, with `Nc1ncnc2c1ncn2Cc1c(F)cccc1Cl` the entry was “inactive”; with `NC(=O)CCCCC1CCSS1` (stereo unspecified), “inactive”.
The same measure, in the same setting: with `CC(C)c1ccc2oc3nc(N)c(C(=O)O)cc3c(=O)c2c1` the entry was “inactive”.
`Fc1ccccc1-c1ccccc1`: the Potency entry is “inactive”.
The same measure, in the same setting: the result for `CC(C)N1C(=O)c2ccccc2C1=O` reads “inactive”.
On to `O=S(=O)(O)c1ccccc1O`, for which the Potency entry is “inactive”.
The same measure, in the same setting: the result for `COC(=O)CCCCCCCCC(=O)OC` reads “inactive”.
Same read-out and setting: the result for `c1ccc(CCCc2ccccn2)cc1` reads “inactive”; that for `O=C(O)c1ccc[n+]([O-])c1`, “inactive”.
Same read-out and setting: with `NS(=O)(=O)c1cc2c(cc1Cl)NC(CSCc1ccccc1)=NS2(=O)=O` the entry was “inactive”; with `c1ccc2cnncc2c1`, “inactive”.
Regarding `CC1=CC(=O)CCC1`, the Potency result was “inactive”.
On the same count and under the same terms, the result for `CN(C)N=Nc1ccccc1` reads “inactive”.
In the case of `NC(=S)Nc1cccc2ccccc12`, the activation is -0.12% [at 8.39 µM] (inactive).
With `CC(C)c1cccc(O)c1`, the Potency result was “inactive”.
Same read-out and setting: with `NC(N)=NS(=O)(=O)c1ccc(N)cc1` the entry was “inactive”; with `CCCCCCCCN(C)CCCCCCCC`, “inactive”.
Consider `CC1(C)SC(C)(C)SC(C)(C)S1`, for which the Potency entry is “inactive”.
On the same count and under the same terms, with `NCCN1CCNC1=O` the entry was “inactive”.
Still for that read-out and setting: the result for `CCCCCCCCCCC1CO1` (stereo unspecified) reads “inactive”; that for `C=CCOc1nc(OCC=C)nc(OCC=C)n1`, “inactive”.

Another test has the same target. As to the kind of experiment: qHTS assay to identify small molecule antagonists of the progesterone receptor (PR) signaling pathway (AID 1346795; active = well fitted inhibition curve with a large enough effect in the signal ratio in the repeat runs, not every such curve was filed as active; the % refers to the signal ratio). As to conditions: PR-UAS-bla HEK293T, beta-lactamase FRET ratio, 16 h; series mostly up to 92.4 µM. An outline of the steps:
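PR-UAS-bla HEK293T cells with beta-lactamase reporter under UAS control, in 2% charcoal-stripped FBS, treated with compounds plus 1 nM promegestone (R5020, final) for 16 hr at 37C. Read-out: FRET beta-lactamase substrate fluorescence after 2 hr at room temperature.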
As to `CC(C)=CC(=O)O`, the Potency result was “inactive”.
Still for that read-out and setting: the result for `O=C(O)c1ccccc1S` reads “inactive”.
Still for that read-out and setting: the result for `C=CCSCC1Nc2cc(Cl)c(S(N)(=O)=O)cc2S(=O)(=O)N1` (stereo unspecified) reads “inactive”; that for `CCCCc1ccc(N)cc1`, “inactive”.
The same measure, in the same setting: the result for `CC(C)COC(=O)c1ccccc1O` reads “inactive”; that for `CCCCCCCCCCCCCCC`, “inactive”; that for `O=[N+]([O-])c1ccc(CCO)cc1`, “inactive”.
For `CCN(CC)S(=O)(=O)c1ccc(C(=O)O)cc1`, the Potency entry is “inactive”.
The same measure, in the same setting: with `Nc1ccn(C2CO[C@H](CO)O2)c(=O)n1` (stereo partly specified) the entry was “inactive”; with `COC(C(=O)O)c1ccccc1` (stereo unspecified), “inactive”.
The same measure, in the same setting: with `CCCCCCC(CCCCCCCCCCC(=O)OCC(COC(C)=O)OC(C)=O)OC(C)=O` (stereo unspecified) the entry was “inactive”.
Consider `NCC[C@H](O)C(=O)N[C@@H]1C[C@H](N)[C@@H](O[C@H]2O[C@H](CN)[C@@H](O)[C@H](O)[C@H]2O)[C@H](O)[C@H]1O[C@H]1O[C@H](CO)[C@@H](O)[C@H](N)[C@H]1O`, for which the activity change, negative = inhibition is 2.43% [at 0.348 µM] (inactive).
As to `NC(=O)c1ncn([C@@H]2O[C@H](CO)[C@@H](O)[C@H]2O)c1N`, the Potency result was “inactive”.
On the same count and under the same terms, the result for `CCCc1ccccc1O` reads “inactive”.
Consider `CO`, for which the Potency entry was “inactive”.
For `C=CCOCC(O)CS(=O)(=O)O` (stereo unspecified), the Potency result was “inactive”.
With `Nc1ncnc2c1ncn2Cc1c(F)cccc1Cl`, the Potency entry was “inactive”.
For the compound `NC(=O)CCCCC1CCSS1` (stereo unspecified), the Potency result is “inactive”.
Same read-out and setting: the result for `CC(C)c1ccc2oc3nc(N)c(C(=O)O)cc3c(=O)c2c1` reads “inactive”; that for `Fc1ccccc1-c1ccccc1`, “inactive”.
On the same count and under the same terms, the result for `CC(C)N1C(=O)c2ccccc2C1=O` reads “inactive”; that for `O=S(=O)(O)c1ccccc1O`, “inactive”.
On the same count and under the same terms, with `COC(=O)CCCCCCCCC(=O)OC` the entry was “inactive”; with `c1ccc(CCCc2ccccn2)cc1`, “inactive”.
In the case of `O=C(O)c1ccc[n+]([O-])c1`, the Potency entry was “inactive”.
The same measure, in the same setting: with `NS(=O)(=O)c1cc2c(cc1Cl)NC(CSCc1ccccc1)=NS2(=O)=O` the entry was “inactive”; with `c1ccc2cnncc2c1`, “inactive”.
On the same count and under the same terms, with `CC1=CC(=O)CCC1` the entry was “inactive”; with `CN(C)N=Nc1ccccc1`, “inactive”.
In the case of `NC(=S)Nc1cccc2ccccc12`, the activity change, negative = inhibition is -2.03% [at 8.39 µM] (inactive).
For `CC(C)c1cccc(O)c1`, the Potency entry was “inactive”.
With `NC(N)=NS(=O)(=O)c1ccc(N)cc1`, the Potency entry is “inactive”.
On the same count and under the same terms, with `CCCCCCCCN(C)CCCCCCCC` the entry was “inactive”; with `CC1(C)SC(C)(C)SC(C)(C)S1`, “inactive”; with `NCCN1CCNC1=O`, “inactive”.
The same measure, in the same setting: the result for `CCCCCCCCCCC1CO1` (stereo unspecified) reads “inactive”; that for `C=CCOc1nc(OCC=C)nc(OCC=C)n1`, “inactive”.
